# JMJD2A Tudor inh – qHTS Assay for Inhibitors of JMJD2A-Tudor Domain | AlphaScreen JMJD2A-Tudor / H3K4me3 peptide binding | Potency, µM (titrated, usually from 114 µM), for the others: at the top dose activity change, negative = inhibition, most hits filed as inhibitors | 4.4% of 390,000 active; note: % is set by controls: 0 for no effect and ±100 for the full control effect; nearly all actives have a fitted effect of over 50% in size
# HP1b chromo inh – HTS for Inhibitors of HP1-beta Chromodomain Interactions with Methylated Histone Tails; AlphaScreen HP1-beta / biotin-H3K9me3 peptide binding; Potency, µM (series often up to 114 µM), inactives show top-dose activity change, negative = inhibition, actives largely listed as inhibitors; 0.56% of 390,000 active; AID 540317, 2011; note: nearly all actives have a fitted effect of over 70% in size
#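 AlphaScreen: HP1-beta (50 nM) preformed 30 min with biotin-H3(1-18)K9me3 peptide (50 nM) in PBS pH 7.4, 0.01% Tween-20. Compound added for 30 min at RT, then streptavidin donor/nickel chelate acceptor beads (10 ug/mL) for 30 min.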
# L3MBTL1 inh – qHTS Assay for the Inhibitors of L3MBTL1 | AlphaScreen L3MBTL1–H3K9me1 peptide binding | Lethal(3)malignant brain tumor-like protein 1 (Homo sapiens), Q9Y468 | Potency, µM (doses to about 57.1 µM), inactives show top-dose activity, negative = inhibition, most hits filed as inhibitors | 0.66% of 230,000 active | AID 485360, 2010; note: % is set by controls: 0 for no effect and ±100 for the full control effect; nearly all actives have a fitted effect of over 60% in size
# Target sequence (Q9Y468 whole entry, looked up): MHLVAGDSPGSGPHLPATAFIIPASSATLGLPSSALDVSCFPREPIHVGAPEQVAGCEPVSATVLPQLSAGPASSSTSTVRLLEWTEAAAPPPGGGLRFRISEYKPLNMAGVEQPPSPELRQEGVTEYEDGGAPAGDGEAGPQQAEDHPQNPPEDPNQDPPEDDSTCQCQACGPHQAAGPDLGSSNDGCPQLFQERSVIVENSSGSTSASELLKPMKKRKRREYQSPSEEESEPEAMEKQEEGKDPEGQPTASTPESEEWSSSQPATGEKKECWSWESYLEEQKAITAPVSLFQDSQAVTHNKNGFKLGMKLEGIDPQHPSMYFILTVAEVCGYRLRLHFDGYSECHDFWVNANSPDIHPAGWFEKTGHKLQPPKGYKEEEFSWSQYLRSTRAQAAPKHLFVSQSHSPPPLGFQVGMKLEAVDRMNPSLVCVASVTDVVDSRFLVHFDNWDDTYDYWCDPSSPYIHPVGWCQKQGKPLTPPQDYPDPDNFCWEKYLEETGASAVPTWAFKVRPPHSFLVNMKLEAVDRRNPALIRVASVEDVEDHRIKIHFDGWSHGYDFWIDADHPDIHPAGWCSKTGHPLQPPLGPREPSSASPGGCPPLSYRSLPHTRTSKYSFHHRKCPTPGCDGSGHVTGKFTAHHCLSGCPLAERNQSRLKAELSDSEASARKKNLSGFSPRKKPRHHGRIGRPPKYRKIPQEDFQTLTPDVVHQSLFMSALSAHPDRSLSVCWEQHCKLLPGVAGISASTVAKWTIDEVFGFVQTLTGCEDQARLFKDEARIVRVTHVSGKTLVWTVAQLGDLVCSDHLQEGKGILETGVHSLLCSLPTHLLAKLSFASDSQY
#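 Displacement of a biotinylated histone H3(1-15) peptide monomethylated at Lys9 (75 nM) from L3MBTL1 (50 nM) was measured by AlphaScreen after a 30 min room-temperature compound incubation; cefsulodin titration served as intraplate control.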
# G9a block – qHTS Assay for Inhibitors of Histone Lysine Methyltransferase G9a | Histone-lysine N-methyltransferase EHMT2 (Homo sapiens), Q96KQ7 | G9a H3K9 monomethylation, AlphaScreen, 2 h | Potency, µM (top dose mostly 102 µM), inactives show top-dose activity, negative = inhibition, hits mostly inhibitors | 8.8% of 350,000 active | AID 504332, 2011; note: % is set by controls: 0 for no effect and ±100 for the full control effect; nearly all actives have a fitted effect of over 75% in size
#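 Using a bead-based AlphaScreen, monomethylated H3K9 product from 2 h room-temperature reactions (G9a 20 nM, peptide 500 nM, SAM 20 uM) was detected with 0.5 ug/mL rabbit anti-H3K9me1 antibody.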
# BAZ2B inh – qHTS Assay for Inhibitors of BAZ2B. Bromodomain adjacent to zinc finger domain protein 2B (Homo sapiens), Q9UIF8. AlphaScreen BAZ2B-H3K14Ac peptide displacement. Potency, µM (highest dose often 114 µM), for inactives: at the highest dose activity change, negative = inhibition, actives largely listed as inhibitors. 4.4% of 360,000 active. AID 504333, 2011; note: % is set by controls: 0 for no effect and ±100 for the full control effect; nearly all actives have a fitted effect of over 60% in size
#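 In this displacement format the biotinylated H3(5-23) peptide acetylated at Lys14 serves as ligand at 50 nM, with BAZ2B at 50 nM in PBS pH 7.4 containing 0.01% Tween-20. Donor and acceptor beads are 10 ug/mL final.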
# * = called active by the depositor; ? = inconclusive; . = no result shown; [ ] = dose if it differs, or a comment. This is a sample that favours compounds with a hit; in the whole collection about 11% have one here. Calls come from the whole dose curve; as a rule, active = well fitted inhibition curve with a large enough effect; inconclusive = small, poorly fitted or top-dose-only effect; inactive = no such curve, though single readings can be large or run the other way. Potency is the fitted concentration of half-maximal effect.
SMILES,JMJD2A Tudor inh,HP1b chromo inh,L3MBTL1 inh,G9a block,BAZ2B inh
CCCCOc1ccc(C2C(=O)N(C3CCCCC3)CC(=O)N2C2CCCCC2)cc1 (centres undefined),-7%,26%,.,-2%[59 µM],0%
COc1cc(C(C)=NNC(=O)c2ccncc2)ccc1O,32µM*,6%,.,.,.
CC1=C(C(=O)Nc2ccccc2)C(c2cccnc2)n2nc(SCc3ccccc3Cl)nc2N1 (centres undefined),5%,52%,.,2%[59 µM],?
CCOc1ccc(C(=O)N[C@H](C(=O)Nc2ccccc2OC)C(C)C)cc1,-1%,24%,.,18%,3%
COc1ccccc1NC(=O)Cn1c(=O)n(Cc2ccco2)c(=O)c2oc3ccccc3c21,-10%,22%,.,-21%[59 µM],-12%
Cc1cccc(-c2cc3nc(C)cc(NCCCn4ccnc4)n3n2)c1,-23%[11.4 µM],-13%,.,?,18µM*
CC1CCN(c2ccccc2NC(=S)NC(=O)c2cccs2)CC1,?,?,-16%,15%[12.7 µM],35µM*
Cc1cc(C(=O)CSc2nc3ccc(Cl)cc3[nH]2)c(C)n1Cc1ccco1,-15%,40%,.,.,.
COc1cc(/C=C/C(=O)NC(=O)c2ccccc2O)ccc1OC(C)=O,-16%,24%,29%,.,0%
CCN(CC)S(=O)(=O)c1ccc(C(=O)N2CC(=O)Nc3ccc(F)cc3C2c2ccccc2)cc1 (centres undefined),-20%,22%,.,-2%[59 µM],-10%
Cc1cc(NCCCn2ccnc2)n2c(nc3ccccc32)c1C#N,5%[57.1 µM],43%,-17%,-2%[12.7 µM],1%
O=C(Nc1ccccc1C(=O)NC(Cc1c[nH]c2ccccc12)C(=O)O)c1ccco1 (centres undefined),-13%,32%,-4%,-27%[59 µM],10%
Cc1cc(O)c(C(C)C)cc1NC(=O)c1ccccc1Cl,-7%,26%,-4%,18%[59 µM],2%
Cc1ccc(OCC(O)CN2CC3(C)CC2CC(C)(C)C3)cc1 (centres undefined),1.1µM*,?,8%,20µM*,?
O=C(Oc1c(Br)cc(C(=S)N2CCOCC2)cc1Br)c1ccc(Cl)cc1,?,?,-21%,.,?
COc1ccc2nc(NC(=O)c3cc(=O)c4ccccc4o3)sc2c1,-34%,58%,.,-32%[59 µM],0%
CCOc1ccc(OCC)c(NC(=O)C2CCN(S(=O)(=O)c3ccc(Br)s3)CC2)c1,2%,30%,.,1%[59 µM],3%
O=C(c1ccco1)N(CCC(c1ccccc1)c1ccco1)Cc1ccccc1 (centres undefined),56µM*,-1%,?,?,50µM*
O=C(c1ccc2c3c(cccc13)CC2)C1CCCN(C(=O)c2cccnc2)C1 (centres undefined),-26%,33%,-9%,?,-25%
CCn1c(SCC(=O)c2cc(C)n(CC3CCCO3)c2C)nc2ccccc21 (centres undefined),?,-20%,-19%,18µM*,?
Cc1c(Cl)cccc1NC(=O)c1ncn(-c2ccccc2)n1,-11%,16%,.,5%[59 µM],5%
Cc1cc(C)c(OCC(=O)Nc2ccc(S(=O)(=O)N3CCOCC3)cc2)c(C)c1,-18%,9%,.,45µM*,-16%
O=C(Nc1ccccc1N1CCCCC1)c1ccc(Cl)c([N+](=O)[O-])c1,?,-18%,.,35µM*,?
CCN(CC)c1ccc(CNCc2cccs2)cc1,?,-1%,-8%,?,50µM*
CCN1CCOC(=O)C1CC(=O)Nc1ccc(C(C)=O)cc1 (centres undefined),-3%,12%,.,3.2µM*,?
Cc1ccc(Cl)cc1-n1nnc(-c2nc(-c3ccc4c(c3)OCO4)no2)c1C,-12%,36%,.,-16%[59 µM],2%
Cc1oc(-c2cccc(Cl)c2)nc1CS(=O)(=O)CC(=O)NC1CC1,-15%,88%,.,50µM*,-25%
